Compounds with a hit are over-represented: about 4.6% of the library has one in this group of screens.
TRHR PAM = qHTS for Small Molecule Agonists and Allosteric Enhancers of Human TRH Receptor: Primary Screen for Enhancers | Thyrotropin-releasing hormone receptor (Homo sapiens), P34981 | TRHR cells, fluo-8 calcium fluorescence, EC20 TRH enhancement | enhancement, % at 2 µM | 360,000 compounds, 0.66% hits; in the data active = enhancement above about 30%; note: 0% is about no effect
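Enhancer read-out: after compound pinning and an initial kinetic agonist-mode read, an EC20 of TRH (10 nM final) was injected and fluo-8 calcium signal (Ex 480/Em 530) followed at 1 s/cycle for 100 cycles in TRHR-expressing cells.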
D1 potentiator = Potentiators of Human D1 Dopamine Receptor: qHTS. D(1A) dopamine receptor (Homo sapiens), P21728. HEK293 TREx D1 cells, calcium flux, dopamine EC20 potentiation. potentiation, % at 10 µM. 360,000 compounds, 0.036% hits. AID 504651, 2011; in the data active = potentiation above about 30%; note: 0% is about no effect
Target sequence (P21728 whole entry, looked up): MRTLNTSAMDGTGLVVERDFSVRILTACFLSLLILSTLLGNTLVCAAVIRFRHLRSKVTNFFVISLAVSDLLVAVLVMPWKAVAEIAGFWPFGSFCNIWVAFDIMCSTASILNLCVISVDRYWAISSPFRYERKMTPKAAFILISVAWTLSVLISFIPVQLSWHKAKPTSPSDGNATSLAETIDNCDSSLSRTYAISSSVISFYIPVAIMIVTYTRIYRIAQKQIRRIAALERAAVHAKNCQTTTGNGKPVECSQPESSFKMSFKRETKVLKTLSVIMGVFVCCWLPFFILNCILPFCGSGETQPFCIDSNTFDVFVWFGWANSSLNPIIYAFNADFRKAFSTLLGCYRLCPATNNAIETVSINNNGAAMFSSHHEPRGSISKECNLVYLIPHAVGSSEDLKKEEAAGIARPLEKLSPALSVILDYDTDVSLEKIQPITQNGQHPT
D1 agonist = Allosteric Agonists of the Human D1 Dopamine Receptor: qHTS | 360,000 compounds, 1% hits | activation, % at 2 µM | D(1A) dopamine receptor (Homo sapiens), P21728 | AID 504660, 2011 | HEK293 T-REx D1 cells, calcium flux, agonist mode; note: 0% is about no effect
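Agonism was scored from calcium flux recorded over 180 s (1 read/s) after pintool compound addition, following a 10-cycle baseline. Cells were inducible force-coupled HEK293 TREx D1, plated overnight at 30 C and loaded with no-wash calcium dye.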
TRHR agonist = qHTS for Small Molecule Agonists and Allosteric Enhancers of Human TRH Receptor: Primary Screen for Agonists | Thyrotropin-releasing hormone receptor (Homo sapiens), P34981 | TRHR cells, calcium flux fluo-8, FDSS agonist mode | activation, % at 2 µM | 360,000 compounds, 0.18% hits | AID 493084, 2011; note: 0% is about no effect
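Agonist-mode FDSS calcium read (Ex 480/Em 530, 1 s cycles) in 1536-well TRHR cells with fluo-8 dye, after 10-cycle baseline and 23 nL compound addition; TRH at EC20 (10 nM final) added afterwards for the enhancer phase.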
D1 antagonist = Antagonist of Human D 1 Dopamine Receptor: qHTS | D(1A) dopamine receptor (Homo sapiens), P21728 | HEK293 TREx D1 cells, calcium flux, dopamine EC80; stronger effect = lower value | activity change, negative = inhibition, % at 10 µM | 360,000 compounds, 3.2% hits; in the data active = activity change below about -30%; note: % is set by controls: 0 for no effect and ±100 for the full control effect
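Using tetracycline-induced force-coupled D1 Hek293 cells and a calcium dye, signals were followed for 180 s after compound, then for 180 s after EC80 dopamine, to detect inhibitors.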
* hit, by the source's call; . = no result shown; ! = a repeat was not active. Cut-off read from the data, not from the text of the source, unless noted: active = activation above about 30%; inactive = the rest.

SMILES	TRHR PAM	D1 potentiator	D1 agonist	TRHR agonist	D1 antagonist
CS(=O)(=O)N(CC(=O)NCCc1ccccc1)C1CCCCC1	40*	0	-2	0	.
CCc1nn2c(=O)cc(COC(=O)Cc3ccccc3)nc2s1	-2	-3	3	0	-4
Cn1cc(C(=O)NCCc2ccccc2)c(=O)c2cc(S(=O)(=O)N3CCCCC3)ccc21	-4	3	1	0	5
O=C(Cc1ccccc1)Nc1ccc(NC(=O)c2cccs2)cc1Cl	5	-2	7	0	-31*
COc1ccc(-c2cc(CCCC(=O)NCCc3ccc(OC)cc3OC)no2)cc1	-15	-8	21	3	-44*
Cc1ccc(C(=O)c2cn(Cc3cccc(Cl)c3)c3nc(C)ccc3c2=O)cc1	4	2	1	0	11
CC1CCN(C(=O)Cn2c(=O)oc3cc(S(=O)(=O)N4CCCCC4)ccc32)CC1	0	48*!	2	0	-10
C#Cc1cccc(NC(=O)c2ccc3c(c2)C(=O)N(Cc2cccnc2)C3=O)c1	2	-2	8	1	-16
CN(C)CCCN(C(=O)c1ccc(S(=O)(=O)N(C)Cc2ccccc2)cc1)c1nc2cc3c(cc2s1)OCO3	-9	-3	20	1	-55*
COC(=O)COc1ccc2c(=O)c(-c3ccccc3)coc2c1	-1	-4	10	0	-42*
CS(=O)(=O)N1CCCc2cc(C(=O)Nc3cccc(C(F)(F)F)c3)ccc21	0	1	1	-2	-17
CC(Cc1cccs1)NC(=O)Nc1ccc([N+](=O)[O-])cc1 (stereo not drawn)	0	-4	24	0	-35*
CCc1ccc(NC(=O)c2sc3nc(C)c(C(=O)Nc4ccc(C)cc4C)c(-c4ccco4)c3c2N)cc1	1	3	46*	6	-5
COc1ccc(CNC(=O)c2ccc(CS(=O)(=O)c3ccccc3C)o2)cc1	0	3	3	0	0
O=C(COC(=O)C1CC1)NCc1ccccc1	-1	7	3	0	-4
CN1CCN(C(=O)C2=C[C@H](c3coc4ccccc4c3=O)C[C@H](OCc3ccc(CO)cc3)O2)CC1	-8	34*	-3	0	-20
Cc1ccc(CNS(=O)(=O)c2c(C)nc3sc(C)cn3c2=O)cc1	3	-4	2	-1	-3
Cc1ccccc1C1CC(=O)Nc2ccc3ccccc3c21 (stereo not drawn)	-4	2	1	-1	3
C=CCc1cccc2cc(-c3nc4ccc(C(=O)O)cc4[nH]3)c(=O)oc12	-5	-1	2	0	6
CC(C)(C)c1ccc(C(=O)COC(=O)CN2C(=O)NC3(CCCC3)C2=O)cc1	16	-3	7	-3	-31*
C=CCc1ccc(OCC(O)CN2CCCCC2)c(OC)c1 (stereo not drawn)	0	-7	2	0	-6
CCOC(=O)Cc1nnc(NC(=O)C(CC)Sc2nc(C)cc(C)n2)s1 (stereo not drawn)	-2	.	4	0	-36*
Cc1ccc(-c2csc3nnc(SCC(=O)N4CCN(Cc5ccccc5)CC4)n23)cc1	0	-3	1	0	15
COc1cc([C@@H]2Nc3c(F)cccc3[C@@H]3C=CC[C@@H]32)cc(Br)c1OC	-2	0	2	0	-5
Cc1ccc(C)c(NC(=O)C(CC(=O)O)C2CCCO2)c1 (stereo not drawn)	-2	-5	1	0	1
SMILES	TRHR PAM	D1 potentiator	D1 agonist	TRHR agonist	D1 antagonist
O=C(CSc1nnc(-c2c[nH]c3ccccc23)o1)NCC1CCCO1 (stereo not drawn)	3	-9	2	1	2
Clc1cccc(Nc2ncnc3c2cnn3-c2ccccc2)c1	6	-15	6	-1	-55*
COc1ccc(OCCNC2CCCC2)cc1	1	9	3	0	-6
O=S1(=O)c2ccccc2N(Cc2ccccc2)c2ccccc21	13	-4	6	-1	-9
Cc1cccc(NC(=O)C2COc3ccccc3O2)c1 (stereo not drawn)	3	5	3	-1	-32*
O=C(OCn1nnc2ccccc2c1=O)c1cc(-c2ccccc2Cl)nc2ccccc12	0	-7	3	0	4

Compound activity from PubChem.
